# Measurements published in PubChem BioAssay (Tox21).
# Values without a mark were called inactive. Records with an inconclusive call do not appear. A call without a number means that no potency is given here. The source made the active and inactive calls. Unless noted, calls follow the shape of the full dose curve.
# Assays:
# [1] = Nuclear factor erythroid 2-related factor 2/antioxidant responsive element (Nrf2/ARE) small molecule agonists: qHTS cell viability counter screen in human keratinocytes (AID 1919968; active = well fitted curve in the direction sought with a large enough effect in the repeat runs; an effect the other way counts as inactive or inconclusive; also: nearly all actives have a fitted effect of over 55% in size; also: potency is read from the fitted curve at half-maximal effect)
# Summary of the method: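 Fluorescence read-out from CellTiter-Fluor after 1 h at 37 C. Wells held HaCaT-derived ARE-luciferase reporter cells (1,500/well) treated 23 h with DMSO-dissolved compounds. Run in the same wells as the luciferase agonist read.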
# [2] = Nuclear factor erythroid 2-related factor 2/antioxidant responsive element (Nrf2/ARE) small molecule agonists: luciferase reporter gene qHTS assay in human keratinocytes (AID 1919969); also: nearly all actives have a fitted effect of over 35% in size; also: potency is read from the fitted curve at half-maximal effect
# [3] = molecular target: Gonadotropin-releasing hormone receptor (Homo sapiens) (UniProt P30968); test: Human gonadotropin-releasing hormone receptor (GnRHR) small molecule agonists, calcium flux assay in GnRHR-HEK293 cells (AID 1920063); also: nearly all actives have a fitted effect of over 35% in size
# Chain of Gonadotropin-releasing hormone receptor (Homo sapiens) (P30968 whole entry, looked up): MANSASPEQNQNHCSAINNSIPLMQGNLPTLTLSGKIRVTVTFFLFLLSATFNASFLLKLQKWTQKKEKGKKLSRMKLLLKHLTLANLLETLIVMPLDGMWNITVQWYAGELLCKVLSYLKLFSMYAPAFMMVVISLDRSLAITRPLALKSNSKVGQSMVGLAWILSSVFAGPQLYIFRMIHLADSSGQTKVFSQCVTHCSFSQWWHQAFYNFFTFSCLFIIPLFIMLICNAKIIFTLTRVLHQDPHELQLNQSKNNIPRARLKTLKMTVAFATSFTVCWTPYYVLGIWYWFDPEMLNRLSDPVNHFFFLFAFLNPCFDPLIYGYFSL
# Summary of the method: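 Calcium-dye fluorescence, Ex/Em=480/540, recorded every 1 sec over 3 min after compound addition to GnRHR-HEK293 cells. Cells had been seeded 18 hours earlier and dye-loaded for 1 hour at 37 C. Fifteen concentrations, triplicates.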
# [4] = molecular target: KiSS-1 receptor (Homo sapiens) (UniProt Q969F8); test: Human kisspeptin (KISS1R) small molecule agonists, calcium flux assay in KISS1R-HEK293 cells (AID 1920064; active = well fitted curve in the direction sought with a large enough effect in the repeat runs; an effect the other way counts as inactive or inconclusive)
# Chain of KiSS-1 receptor (Homo sapiens) (Q969F8 whole entry, looked up): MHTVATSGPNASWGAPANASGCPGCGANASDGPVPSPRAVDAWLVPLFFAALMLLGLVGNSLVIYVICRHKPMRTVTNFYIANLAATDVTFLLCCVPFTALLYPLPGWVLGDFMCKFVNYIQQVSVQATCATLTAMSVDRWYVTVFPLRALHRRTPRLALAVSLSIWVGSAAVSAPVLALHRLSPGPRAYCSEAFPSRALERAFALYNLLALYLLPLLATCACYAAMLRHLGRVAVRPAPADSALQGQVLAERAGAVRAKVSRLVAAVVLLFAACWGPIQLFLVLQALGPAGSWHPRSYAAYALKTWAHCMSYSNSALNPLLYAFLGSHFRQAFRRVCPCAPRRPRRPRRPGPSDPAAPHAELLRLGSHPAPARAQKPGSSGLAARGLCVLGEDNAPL
# Summary of the method: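 Calcium flux read-out: kinetic fluorescence at Ex/Em=480/540, 1 s intervals over 3 min, after pin-tool compound addition to dye-loaded KISS1R-HEK293 cells. Fifteen concentrations, triplicates.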
# [5] = G protein-coupled receptor (GPCR) small molecule agonists, calcium flux assay: HEK293 wild type cell line counter screen (AID 1920065)
# Summary of the method: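 Agonist mode; 18 h seeding at 37 C, 1 h dye load at 37 C; compounds pinned from DMSO, ATP as positive control; kinetic fluorescence 480/540 nm, 3 min, 1 s reads; 15 concentrations, triplicate.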
# [6] = p53 small molecule agonists, cell-based qHTS assay with human liver microsomes (AID 1963577);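 also: p53 response element beta-lactamase reporter cells with liver microsomes plus NADPH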
# Summary of the method: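 With metabolic activation: human liver microsomes (0.5 mg/mL final) plus NADPH (0.5 mg/mL final) added alongside compounds to p53RE-bla cells; 16 h 37 C exposure; beta-lactamase read by LiveBLAzer fluorescence.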
# [7] = p53 small molecule agonists, cell-based qHTS assay with rat liver microsomes (AID 1963578)
# Summary of the method: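 Metabolic activation by rat liver microsomes and NADPH, each 0.5 mg/mL final, added right after compounds to p53RE-bla reporter cells (4,000/well, plated 5 h earlier). 16 h at 37 C, then LiveBLAzer substrate for 2 h at room temperature in the dark; fluorescence read-out.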
# [8] = p53 small molecule agonists, cell-based qHTS assay with human liver microsomes: qHTS cell viability counter screen (AID 1963579); also: nearly all actives have a fitted effect of over 45% in size
# Summary of the method: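 Metabolic activation used human liver microsomes and NADPH, both 0.5 mg/mL final, over 16 hours at 37 C on p53RE-bla cells (4,000/well). Cytotoxicity measured by CellTiter-Glo luminescence, 30 min at room temperature.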
# [9] = p53 small molecule agonists, cell-based qHTS assay with rat liver microsomes: qHTS cell viability counter screen (AID 1963580); also: nearly all actives have a fitted effect of over 45% in size
# Summary of the method: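 Rat liver microsome (0.5 mg/mL final) and NADPH (0.5 mg/mL final) co-incubation with compounds for 16 h at 37 C on HCT-116 p53RE-bla cells; cytotoxicity taken from intracellular ATP luminescence.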
# [10] = p53 small molecule agonists, cell-based qHTS assay: qHTS cell viability counter screen (AID 1963581); also: nearly all actives have a fitted effect of over 45% in size
# Summary of the method: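 Cytotoxicity read-out: ATP-based luminescence (CellTiter-Glo, 30 min RT) measured in the same wells as the p53 reporter assay, HCT-116 p53RE-bla cells, 16 h compound exposure at 37 C.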
# [11] = p53 small molecule agonists, cell-based qHTS assay (AID 1963582; active = well fitted activation curve with a large enough effect in the signal ratio in the repeat runs, not every such curve was filed as active; the % refers to the signal ratio)
# Summary of the method: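 Fluorescence intensity read-out of a beta-lactamase reporter under a p53 response element. Cells were exposed to DMSO-dissolved compounds for 16 h at 37 C, then developed with FRET substrate for 2 h at RT.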
# [12] = molecular target: 5-hydroxytryptamine receptor 2A (Homo sapiens) (UniProt P28223); test: 5-hydroxytryptamine receptor 2A (HTR2A) small molecule antagonists, cell-based qHTS assay (AID 1963586); also: nearly all actives have a fitted effect of over 45% in size
# Chain of 5-hydroxytryptamine receptor 2A (Homo sapiens) (P28223 whole entry, looked up): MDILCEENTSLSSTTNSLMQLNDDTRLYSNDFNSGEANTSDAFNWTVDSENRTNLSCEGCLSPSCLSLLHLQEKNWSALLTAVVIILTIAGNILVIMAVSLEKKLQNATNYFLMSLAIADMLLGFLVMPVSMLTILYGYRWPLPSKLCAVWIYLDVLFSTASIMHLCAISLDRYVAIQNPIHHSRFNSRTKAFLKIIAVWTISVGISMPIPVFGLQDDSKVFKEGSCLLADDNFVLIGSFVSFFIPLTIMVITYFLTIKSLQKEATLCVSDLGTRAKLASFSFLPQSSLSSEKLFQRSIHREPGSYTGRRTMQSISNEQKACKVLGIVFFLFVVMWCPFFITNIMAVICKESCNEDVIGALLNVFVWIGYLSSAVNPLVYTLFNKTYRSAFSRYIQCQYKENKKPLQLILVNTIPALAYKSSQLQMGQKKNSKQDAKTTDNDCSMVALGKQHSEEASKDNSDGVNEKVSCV
# Summary of the method: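 CHO cells stably expressing human HTR2A were plated for 18 h at 37 C, then loaded with calcium dye for 1 h. Compounds were preincubated 5 min at room temperature before DOI (4 nM solution) was added. Kinetic fluorescence was read for 3 min.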
# [13] = molecular target: 5-hydroxytryptamine receptor 2A (Homo sapiens) (UniProt P28223); test: 5-hydroxytryptamine receptor 2A (HTR2A) small molecule agonists, cell-based qHTS assay (AID 1963587); also: nearly all actives have a fitted effect of over 30% in size; also: potency is read from the fitted curve at half-maximal effect
# Summary of the method: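 Kinetic calcium-flux fluorescence (2 min, 1 sec intervals) after compound addition in agonist mode. HTR2A-CHO cells were cultured 18 h, then dye-loaded 1 h at 37 C.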
# [14] = molecular target: Muscarinic acetylcholine receptor M1 (Homo sapiens) (UniProt P11229); test: Cholinergic receptor muscarinic 1 (CHRM1) small molecule antagonists, cell-based qHTS assay (AID 1963588); also: nearly all actives have a fitted effect of over 40% in size
# Chain of Muscarinic acetylcholine receptor M1 (Homo sapiens) (P11229 whole entry, looked up): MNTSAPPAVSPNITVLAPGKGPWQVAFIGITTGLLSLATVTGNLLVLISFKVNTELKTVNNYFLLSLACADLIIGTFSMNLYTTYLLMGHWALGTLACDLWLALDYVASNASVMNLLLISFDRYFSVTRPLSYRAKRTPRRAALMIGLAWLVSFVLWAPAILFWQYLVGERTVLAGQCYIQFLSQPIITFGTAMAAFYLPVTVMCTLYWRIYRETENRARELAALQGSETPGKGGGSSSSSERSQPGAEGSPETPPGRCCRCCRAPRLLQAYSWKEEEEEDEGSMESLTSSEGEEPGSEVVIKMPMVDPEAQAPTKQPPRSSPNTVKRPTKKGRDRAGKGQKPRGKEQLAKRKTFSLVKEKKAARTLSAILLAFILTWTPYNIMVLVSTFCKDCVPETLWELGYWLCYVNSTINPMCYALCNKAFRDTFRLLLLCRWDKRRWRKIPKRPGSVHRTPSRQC
# Summary of the method: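 Compounds were tested at 15 concentrations in three independent runs. Dye-loaded CHRM1-CHO cells were exposed 5 min at room temperature before stimulation by acetylcholine added at 50nM. Intracellular calcium was read kinetically on FDSS for 3 min.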
# [15] = molecular target: Muscarinic acetylcholine receptor M1 (Homo sapiens) (UniProt P11229); test: Cholinergic receptor muscarinic 1 (CHRM1) small molecule agonists, cell-based qHTS assay (AID 1963589); also: nearly all actives have a fitted effect of over 35% in size
# Summary of the method: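 Calcium flux read-out: kinetic fluorescence at 1 sec intervals after pin-tool compound addition to dye-loaded CHRM1-CHO cells (human M1). Agonist mode; 15 concentrations tested in triplicate independent runs.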
# [16] = cAMP Responsive Elements (CRE) small molecule agonists, cell-based qHTS assay (AID 1963590)
# Summary of the method: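 Beta-lactamase reporter readout: LiveBLAzer B/G FRET substrate, 2 h at room temperature, added after 3 h compound treatment of CRE-bla HEK 293T cells at 37 C/5% CO2.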
# [17] = molecular target: Beta-2 adrenergic receptor (Homo sapiens) (UniProt P07550); test: Adrenergic beta2 receptor (ADRB2) small molecule antagonists, cell-based qHTS assay (AID 1963592); also: series mostly up to about 92 µM; nearly all actives have a fitted effect of over 50% in size
# Chain of Beta-2 adrenergic receptor (Homo sapiens) (P07550 whole entry, looked up): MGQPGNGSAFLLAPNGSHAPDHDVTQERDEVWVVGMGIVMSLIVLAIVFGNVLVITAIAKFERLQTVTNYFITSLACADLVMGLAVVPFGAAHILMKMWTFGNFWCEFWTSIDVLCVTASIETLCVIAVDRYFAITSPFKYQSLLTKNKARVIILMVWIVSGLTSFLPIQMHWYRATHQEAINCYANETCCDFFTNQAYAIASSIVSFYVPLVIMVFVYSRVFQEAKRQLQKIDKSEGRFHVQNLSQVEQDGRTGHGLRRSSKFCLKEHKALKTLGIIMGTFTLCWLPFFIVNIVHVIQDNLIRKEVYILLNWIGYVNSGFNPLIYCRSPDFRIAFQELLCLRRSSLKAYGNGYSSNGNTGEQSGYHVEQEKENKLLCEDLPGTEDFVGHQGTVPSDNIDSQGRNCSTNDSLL
# Summary of the method: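 Assay format: CHO-ADRB2 cells, 18-20hr seeding at 37C/5% CO2, then compound plus 1nM isoproterenol agonist mix for 0.5hr RT. Homogeneous time-resolved fluorescence cAMP detection after 1hr, expressed as 665/615 nm ratio.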
# [18] = molecular target: D(2) dopamine receptor (Homo sapiens) (UniProt P14416); test: Dopamine D2 receptor (DRD2) small molecule agonists, cell-based qHTS assay (AID 1963594); also: nearly all actives have a fitted effect of over 35% in size
# Chain of D(2) dopamine receptor (Homo sapiens) (P14416 whole entry, looked up): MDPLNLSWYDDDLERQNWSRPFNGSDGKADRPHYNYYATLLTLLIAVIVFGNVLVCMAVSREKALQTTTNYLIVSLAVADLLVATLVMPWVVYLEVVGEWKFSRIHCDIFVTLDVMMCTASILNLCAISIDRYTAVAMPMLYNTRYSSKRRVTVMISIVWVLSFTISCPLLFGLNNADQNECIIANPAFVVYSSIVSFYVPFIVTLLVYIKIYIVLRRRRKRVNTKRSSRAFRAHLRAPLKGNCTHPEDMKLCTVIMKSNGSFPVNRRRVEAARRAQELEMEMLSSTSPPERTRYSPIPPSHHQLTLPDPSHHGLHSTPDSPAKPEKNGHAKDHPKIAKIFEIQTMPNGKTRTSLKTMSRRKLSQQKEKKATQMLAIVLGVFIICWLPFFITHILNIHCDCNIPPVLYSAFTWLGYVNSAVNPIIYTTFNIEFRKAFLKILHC
# Summary of the method: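 cAMP accumulation in DRD2-HEK293 cells measured by HTRF after 1 h detection; compounds added 10 min before NKH477 (200nM […]) forskolin-analogue stimulation, 30 min at room temperature, with Ro20-1724 present at 0.1 mM final.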
# [19] = molecular target: D(2) dopamine receptor (Homo sapiens) (UniProt P14416); test: Dopamine D2 receptor (DRD2) small molecule antagonists, cell-based qHTS assay (AID 1963595; active = well fitted inhibition curve with a large enough effect in the signal ratio in the repeat runs, with a control signal flat; the % refers to the signal ratio)
# Summary of the method: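 HEK293 cells stably expressing DRD2 were preincubated with 0.1 mM Ro20-1724, then with compound for 10 min at room temperature. Cells were stimulated with 200 nM NKH477 plus 12 nM quinpirole for 30 min, and cAMP was read by HTRF.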
# [20] = cAMP Responsive Elements (CRE) small molecule antagonists, cell-based qHTS assay (AID 1963591; active = well fitted inhibition curve with a large enough effect in the signal ratio in the repeat runs, not every such curve was filed as active; the % refers to the signal ratio)
# Summary of the method: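 HEK293T CRE-bla; 18 h preincubation; compound pin-transfer; NKH477 0.25 uM final, 3 h, 37 C; LiveBLAzer FRET substrate 2 h RT.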
Compound,Potency [1],Potency [2],Potency [3],outcome [4],outcome [5],Potency [6],Potency [7],Potency [8],Potency [9],Potency [10],Potency [11],Potency [12],Potency [13],Potency [14],Potency [15],Potency [16],Potency [17],Potency [18],Potency [19],Potency [20]
NC(=O)Nc1ccc(Cl)c(Cl)c1,inactive,inactive,inactive,inactive,inactive,inactive,inactive,inactive,inactive,inactive,inactive,inactive,inactive,inactive,inactive,inactive,inactive,inactive,inactive,
CNC(=O)c1ccccc1,inactive,inactive,inactive,inactive,inactive,inactive,inactive,inactive,inactive,inactive,inactive,inactive,inactive,inactive,inactive,inactive,inactive,inactive,inactive,
CCCCC/C=C/CC(=O)OC,inactive,inactive,inactive,inactive,inactive,inactive,inactive,inactive,inactive,inactive,inactive,inactive,inactive,inactive,inactive,inactive,inactive,inactive,inactive,
O=C(CO)[C@@H](O)[C@H](O)[C@@H](O)CO,inactive,inactive,inactive,inactive,inactive,inactive,inactive,inactive,inactive,inactive,inactive,inactive,inactive,inactive,inactive,,inactive,inactive,inactive,
CC(C)(C)C(=O)OCOC(=O)[C@@H]1N2C(=O)[C@@H](NC(=O)[C@H](N)c3ccccc3)[C@H]2SC1(C)C,inactive,inactive,inactive,inactive,inactive,inactive,inactive,inactive,inactive,inactive,inactive,inactive,inactive,inactive,inactive,,inactive,inactive,inactive,
COc1ccc(OC)c(N=Nc2c(O)ccc3ccccc23)c1,27.3 µM (active),27.3 µM (active),inactive,inactive,inactive,inactive,inactive,inactive,inactive,inactive,inactive,inactive,4.36 µM (active),inactive,inactive,,,inactive,inactive,inactive
O=S(=O)(O)CCO,inactive,inactive,inactive,inactive,inactive,inactive,inactive,inactive,inactive,inactive,inactive,inactive,inactive,inactive,inactive,,inactive,,inactive,inactive
